Data published in PubChem BioAssay (NCATS).
Inconclusive results are not listed. A number with no mark means an inactive call. Calls of active or inactive are those of the source. The call rests on the fitted dose curve; in most records, active means well fitted cell-killing curve with a large enough effect; inconclusive means small, poorly fitted or top-dose-only effect; inactive means flat fitted curve, though single readings scatter.

Assay: qHTS of pediatric cancer cell lines to identify multiple opportunities for drug repurposing: Confirmatory screen for A673 cells (AID 1347110);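 further: cells exposed to compound for 48 h before the viability read; nearly all actives have a fitted effect of over 65% in size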
Conditions: A673 Ewing sarcoma cell viability; series mostly up to 45.9 µM; activity change, negative = cytotoxicity: at the top concentration
Description: Drug repurposing or repositioning has been offered as a strategy for drug development in oncology programs. This approach has special potential for childhood cancers and other rare or orphan diseases, where the expected return on new drug development has been a disincentive to pharmaceuticals.
In this project we exploit the poly-pharmacology of drugs to discover new indications via phenotypic screening of a panel of 19 well-characterized cell lines derived from solid tumors seen in children and adolescents. The goal is to identify approved drugs with previously unrecognized anticancer properties that has the potential to reveal new mechanisms and biological processes involved in carcinogenesis or drug resistance. We employed a titration-based paradigm (quantitative high-throughput screening or qHTS), where all compounds were tested at multiple concentrations for their effect on cell viability. Concentration-response curves (CRCs) were derived directly from the primary screen, and both potency and efficacy values were used to identify compounds with robust bioactivity profiles. We screened the NIH Chemical Genomics Center (NCGC) Pharmaceutical Collection (NPC) and Mechanism Interrogation Plate (MIPE) small molecule collections of approved and investigational compounds against these cell lines; and measured metabolically active cells after 48 hours of compound treatment as a proxy for cell viability.
Assay Submitter: Nathalia J. Martinez, National Center for Advancing Translational Sciences, National Institutes of Health, Rockville, MD, USA; email: natalia.martinez@nih.gov.
[1] Shen, M et al. Quantitative high-throughput phenotypic screening of pediatric cancer cell lines identifies multiple opportunities for drug repurposing. Oncotarget 2017 Dec 19;9(4):4758-4772. PMID 29435139.
The cells were obtained from University of North Carolina (UNC), Pediatric Preclinical Testing Program (PPT), and Coriell Institute (CI).
qHTS cell viability assay:
Cells were assayed in growth media at a density of 500-1,000 cells/well. Five microliters of cells were dispensed into 1,536-well, white, solid-bottom, TC-treated plates (Greiner Bio One) using a multidrop dispenser and incubated at 37 degrees C, 5% CO2, under a humidified atmosphere for 5 hours. Twenty-three nanoliters of compounds and controls (neutral control DMSO or positive control bortezomib at final concentration of 2.3 uM) were subsequently transferred by Kalypsys pintool. For primary screens, the MIPE collection was tested at 11-point dilutions (final concentrations range from 0.78 nM to 46 µM) and the NPC collection at 8-point dilutions (final concentrations range from 0.59 nM to 46 µM). Compounds tested in follow-up screens were assayed at 11-point dilutions. Cells were incubated for 48 hours, followed by addition of 3 uL of CellTiter-Glo (Promega). After a 15min incubation at room temperature, samples were analyzed for luminescence intensity using a ViewLux High-throughput CCD imager equipped with clear filters.
Potency means the concentration at half of the fitted maximal effect.

Row | SMILES | Potency | activity change, negative = cytotoxicity [%]
1 | COc1cc2ncnc(Nc3cccc(Br)c3)c2cc1OC | 14.7 µM (active) | 
2 | COc1cc(O)c2c(c1)C1OC1C[C@H](O)[C@H](O)C(=O)C=CC[C@H](C)OC2=O (stereo not given in full) | 11.7 µM (active) | 
3 | CC(=O)SCC(Cc1ccccc1)C(=O)NCC(=O)OCc1ccccc1 (stereo not given) |  | 4.3
4 | C[C@@]12C(=O)OC(=O)[C@@]1(C)C1CCC2O1 | 9.27 µM (active) | 
5 | CCOC(=O)N1CCN([N+]([O-])=NOc2ccc([N+](=O)[O-])cc2C#N)CC1 | 2.61 µM (active) | 
6 | Cc1nc(NC(=O)N2CCC[C@@H]2C(N)=O)sc1-c1ccnc(C(C)(C)C(F)(F)F)c1 | 16.5 µM (active) | 
7 | N#CNC(=NCCCCCCOc1ccc(Cl)cc1)Nc1ccncc1 | 0.0117 µM (active) | 
8 | C=C1C(=CC=C2CCC[C@]3(C)[C@@H]([C@H](C)CCCC(C)(C)O)CC[C@@H]23)C[C@@H](O)C[C@@H]1O |  | -5.72
9 | COc1ccc(S(=O)(=O)Nc2cccnc2Nc2ccc(O)cc2)cc1 | 0.928 µM (active) | 
10 | COc1cc([C@@H]2c3cc4c(cc3[C@H](O)[C@H]3COC(=O)[C@@H]23)OCO4)cc(OC)c1OC | 0.928 µM (active) | 
11 | COc1cc(OC)c(C=CS(=O)(=O)Cc2ccc(OC)c(NCC(=O)O)c2)c(OC)c1 | 0.369 µM (active) | 
12 | CCC(C=C[C@@H]1OC(=O)C=C[C@H]1C)=C[C@H](C)CC=CC(C)=C[C@@H](C)C(=O)[C@@H](C)[C@H](O)[C@@H](C)CC(C)=CC(=O)O | 0.0322 µM (active) | 
13 | Cn1cnc(=N)c2[nH]cnc21 |  | 0.359
14 | CN(CC(=O)N(Cc1ccc(C2CCCCC2)cc1)c1ccc(C(=O)O)c(O)c1)S(=O)(=O)c1c(F)c(F)c(F)c(F)c1F | 13.1 µM (active) | 
15 | CC(=O)O[C@@]12CO[C@H]1C[C@H](O)[C@@]1(C)C(=O)[C@H](O)C3=C(C)[C@@H](OC(=O)C(O)[C@@H](NC(=O)OC(C)(C)C)c4ccccc4)C[C@@](O)([C@@H](OC(=O)c4ccccc4)[C@@H]21)C3(C)C (stereo not given in full) | 0.0052 µM (active) | 
16 | CNC(=O)c1cccc(-c2ccc3c(N4CCOC[C@H]4C)nc(N4CCOC[C@H]4C)nc3n2)c1 | 1.47 µM (active) | 
17 | C#CCC(Cc1cnc2nc(N)nc(N)c2n1)c1ccc(C(=O)N[C@@H](CCC(=O)O)C(=O)O)cc1 (stereo not given in full) | 0.0657 µM (active) | 
18 | CC(C)(O)Cn1c(NC(=O)c2ccc(-c3cn[nH]c3)s2)nc2cc(CN3CCOCC3)ccc21 | 1.17 µM (active) | 
19 | O=C1NC(=O)C(=Cc2ccc3nccc(-c4ccncc4)c3c2)S1 | 4.65 µM (active) | 
20 | COc1cc(C=CC(=O)CC(=O)C=Cc2ccc(O)c(OC)c2)ccc1O | 10.7 µM (active) | 

Row | SMILES | Potency | activity change, negative = cytotoxicity [%]
21 | N#Cc1c(NC(=O)c2cccc3ccccc23)sc2c1CCCC2 | 0.414 µM (active) | 
22 | NC(=O)Nc1cc(-c2ccc(CN3CCOCC3)cc2)sc1C(N)=O | 11.7 µM (active) | 
23 | C=CC(=O)Nc1ccc2ncnc(Nc3ccc(OCc4cccc(F)c4)c(Cl)c3)c2c1 | 3.29 µM (active) | 
24 | CC(C)(N)c1ccc(-c2nc3ccccc3nc2-c2ccccc2)cc1 | 2.93 µM (active) | 
25 | CC(C)C[C@H](NC(=O)[C@@H](NC(=O)c1cccc(-c2ccccc2)n1)[C@@H](C)O)B(O)O | 0.0737 µM (active) | 
26 | CC[C@]12C=CCN3CC[C@@]4(c5cc([C@@]6(C(=O)OC)C[C@H]7C[C@@H](C(C)(F)F)CN(Cc8c6[nH]c6ccccc86)C7)c(OC)cc5N(C)[C@H]4[C@@](O)(C(=O)OC)[C@H]1OC(C)=O)[C@@H]32 | 0.522 µM (active) | 
27 | COC[C@H](NC(=O)c1cnc(C)s1)C(=O)N[C@@H](COC)C(=O)N[C@@H](Cc1ccccc1)C(=O)[C@@]1(C)CO1 | 0.165 µM (active) | 
28 | COc1cccc2c1C(=O)c1c(O)c3c(c(O)c1C2=O)C[C@@](O)(C(=O)CO)C[C@@H]3O[C@H]1C[C@H](N)[C@@H](O)[C@H](C)O1 | 0.293 µM (active) | 
29 | COC(=O)C=CC(=O)OC |  | -14.7
30 | C[C@H](NCc1ccc2c(c1)nc(NC(=O)c1ccc(-c3cn[nH]c3)s1)n2CCc1ccccc1)C(C)(C)C | 0.928 µM (active) | 
31 | O=C(Nc1cc2cc[nH]c2cn1)c1ccccc1 | 1.65 µM (active) | 
32 | CCN(CC)Cc1ccc2cc(COC(=O)Nc3ccc(C(=O)NO)cc3)ccc2c1 |  | 22.3
33 | C=CCNC1=C2C[C@@H](C)C[C@H](OC)[C@@H](O)[C@@H](C)C=C(C)[C@H](OC(N)=O)[C@@H](OC)C=CC=C(C)C(=O)NC(=CC1=O)C2=O | 1.17 µM (active) | 
34 | CC1(C)O[C@@H]2C[C@H]3[C@@H]4CCC5=CC(=O)C=C[C@]5(C)[C@@H]4[C@@H](O)C[C@]3(C)[C@]2(C(=O)CO)O1 |  | 9.26
35 | C[C@H]1[C@@H](OC(=O)CCC(=O)O)O[C@@H]2O[C@@]3(C)CC[C@@H]4[C@H](C)CC[C@@H]1[C@@]24OO3 | 2.33 µM (active) | 
36 | COc1cccc2c1C(=O)c1c(O)c3c(c(O)c1C2=O)C[C@@](O)(C(C)=O)C[C@H]3O[C@H]1C[C@H](N)[C@H](O)[C@H](C)O1 | 0.414 µM (active) | 
37 | CN(C)c1ccc(C(=O)NCCCCCCC(=O)NO)cc1 | 1.85 µM (active) | 
38 | COc1ccc(C(C)=O)c(O)c1 |  | 12.9
39 | CC(N[C@H]1CCCC[C@H]1NC(=O)c1ccc(Cl)cc1)c1cccc2ccccc12 (stereo not given in full) | 16.5 µM (active) | 
40 | CC(=O)[C@]1(O)Cc2c(O)c3c(c(O)c2[C@@H](O[C@H]2C[C@H](N)[C@@H](O)[C@H](C)O2)C1)C(=O)c1ccccc1C3=O | 0.0827 µM (active) | 
